The list is not random: actives were taken first. Their share in the collection is about 8.1%.
MCF10A rereplic: A quantitative high throughput screen for small molecules that induce DNA re-replication in MCF 10a normal breast cells; MCF 10A DNA re-replication, Hoechst nuclear intensity, 48 h; Potency, µM (doses to about 46.1 µM), without a hit: at the top dose activity, positive = re-replication, usual class: activators; 350,000 tested, 2.9% active; AID 624296, 2012; further: % of control where 0% means no effect; nearly all actives have a fitted effect of over 50% in size
KB-V1 MDR tox: qHTS assay for MDR1-selective chemotherapeutics: Primary screen using the drug-selected MDR subline cells KB-V1. AID 1347076, 2019. KB-V1 MDR cells viability, CellTiter-Glo, 72 h. Potency, µM (top dose mostly 46.1 µM), most hits filed as cytotoxic. 400,000 tested, 3.4% active; further: on the % scale 0 is the no-effect control and ±100 the full control effect; nearly all actives have a fitted effect of over 60% in size
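KB-V1 MDR subline cells in DMEM (phenol-red free, 10% FBS) exposed to compounds in qHTS concentration series for 72 h at 37 degrees C. Viability read by CellTiter-Glo luminescence; concentration-effect curves fitted after normalization and correction.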
ELG1 DNA repair: qHTS screen for small molecules that inhibit ELG1-dependent DNA repair in human embryonic kidney (HEK293T) cells expressing luciferase-tagged ELG1; HEK293T ELG1-luciferase reporter, luminescence, 16 h; DNA damage induced by 5-fluorouridine; Potency, µM (doses to about 46.1 µM), for inactives: at the highest dose activity change, negative = inhibition, most hits filed as inhibitors; 330,000 tested, 2.3% active; AID 504467, 2011; further: on the % scale 0 is the no-effect control and ±100 the full control effect; nearly all actives have a fitted effect of over 55% in size
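HEK293T cells expressing luciferase-tagged ELG1 (2,000/well) received 5-Fluorouridine plus compound or DMSO for 16 hr at 37 °C. Luciferase was read by ONE-Glo luminescence after 30 min at room temperature.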
SW480 rereplic: A quantitative high throughput screen for small molecules that induce DNA re-replication in SW480 colon adenocarcinoma cells | SW480 DNA re-replication, Hoechst DNA content imaging, 48 h | 340,000 tested, 1.8% active | Potency, µM (titrated, usually from 46.1 µM), without a hit: at the highest dose re-replication activation, hits mostly activators; further: % of control where 0% means no effect; nearly all actives have a fitted effect of over 55% in size
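Readout is total intensity of Hoechst-stained nuclei, excited at 405 nm and collected at 500-530 nm. Compound treatment lasted 48 hr at 37 C in 5% CO2 before staining.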
KB-3-1 cytotox: qHTS assay for MDR1-selective chemotherapeutics: Primary screen using the parental adenocarcinoma cell KB-3-1; KB-3-1 viability, CellTiter-Glo ATP luminescence, 72 h; Potency, µM (highest dose often 46.1 µM), hits mostly cytotoxic; 400,000 tested, 1.4% active; further: on the % scale 0 is the no-effect control and ±100 the full control effect; nearly all actives have a fitted effect of over 60% in size
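Cytotoxicity in the drug-sensitive parental line KB-3-1 was scored as loss of CellTiter-Glo luminescence following 72 h incubation with compound. Values come from curve fitting of normalized concentration-response data.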
* hit, by the source's call; [ ] = remark or other dose. The call rests on the fitted dose curve; in most records, active means well fitted curve in the direction sought with a large enough effect; inconclusive means small, poorly fitted or top-dose-only effect, or another doubt; inactive means no such curve, though single readings can be large; an effect the other way counts as inactive or inconclusive. Potency means the concentration at half of the fitted maximal effect.

Cc1cccc(N2CCN(C(=O)CCCSc3nc4ccccc4[nH]3)CC2)c1C was read as MCF10A rereplic -5.6%, KB-V1 MDR tox 5.8µM*, ELG1 DNA repair inconclusive, SW480 rereplic 3.5% and KB-3-1 cytotox inactive.
For CCCCCCCn1c(=O)c(C(=O)OC)c(N)c2ccccc21 the results were MCF10A rereplic 0.3%, KB-V1 MDR tox 14.6µM*, ELG1 DNA repair inconclusive, SW480 rereplic -0.4% and KB-3-1 cytotox inactive.
For Cc1cccc(C(=O)N[C@H](C(=O)Nc2nnc(C3CC3)s2)C(C)C)c1 the results were MCF10A rereplic 2.7%, KB-V1 MDR tox inconclusive, ELG1 DNA repair 13.6%, SW480 rereplic 6.6% and KB-3-1 cytotox inactive.
CC(=O)c1ccc(OCC(O)CN2CCN(CCN3C(=O)c4cccc5cccc(c45)C3=O)CC2)cc1 (stereo not given) was read as MCF10A rereplic inconclusive, KB-V1 MDR tox inconclusive, ELG1 DNA repair 23.1µM*, SW480 rereplic inconclusive and KB-3-1 cytotox inconclusive.
Screening CCOC(=O)c1ccc(NC(=O)N2CCN(CCc3ccccc3)CC2)cc1 returned MCF10A rereplic -4.8%, KB-V1 MDR tox inactive, ELG1 DNA repair 0.1%, SW480 rereplic -9.7% and KB-3-1 cytotox inactive.
Screening COc1cc2c(C(=O)NCc3ccc4c(c3)OCO4)cn(CC(C)C)c(=O)c2cc1OC returned MCF10A rereplic 14.6µM*, KB-V1 MDR tox inactive, ELG1 DNA repair inconclusive, SW480 rereplic -2.0% and KB-3-1 cytotox inactive.
Screening C/C=C/c1ccc(OCC(=O)Nc2ccc(OC)c(OC)c2)c(OC)c1 returned MCF10A rereplic 18.4%, KB-V1 MDR tox inactive, ELG1 DNA repair 16.4µM*, SW480 rereplic inconclusive and KB-3-1 cytotox inactive.
Screening Cc1nn(-c2ccccc2)c(Cl)c1/C=N/Nc1nc2ccccc2[nH]1 returned MCF10A rereplic 7.31µM*, KB-V1 MDR tox inconclusive, ELG1 DNA repair inconclusive, SW480 rereplic inconclusive and KB-3-1 cytotox inconclusive.
For COc1ccccc1Cn1c(=S)[nH]c2cc(C(=O)N3CCCC(C)C3)ccc2c1=O (stereo not given) the results were KB-V1 MDR tox inactive and KB-3-1 cytotox 20.6µM*.
Screening CCN1CCN(C(=O)c2ccc3c(c2)N(Cc2cc(C)ccc2C)C(=O)c2ccccc2S3=O)CC1 (stereo not given) returned KB-V1 MDR tox inactive and KB-3-1 cytotox inactive.
C=CCc1ccccc1OCC(O)CN1CCN(C(=O)OCC)CC1 (stereo not given) was read as MCF10A rereplic -0.1%, KB-V1 MDR tox inconclusive, ELG1 DNA repair -4.5%, SW480 rereplic -2.6% and KB-3-1 cytotox inactive.
Screening CCOc1ccc(NC(=O)CCCn2c(=S)[nH]c3ccsc3c2=O)cc1 returned MCF10A rereplic 15.6%, KB-V1 MDR tox inactive, ELG1 DNA repair -11.4%, SW480 rereplic 0.6% and KB-3-1 cytotox inactive.
`O=C(Nc1nnc(-c2ccccc2F)s1)Nc1ccccc1F` gave MCF10A rereplic 1.0%, KB-V1 MDR tox inactive, ELG1 DNA repair inconclusive, SW480 rereplic -1.0% and KB-3-1 cytotox inactive.
O=C(CNCc1ccccc1)Nc1cccc(Cl)c1Cl was read as MCF10A rereplic 24.1%, KB-V1 MDR tox inactive, ELG1 DNA repair -1.9%, SW480 rereplic 2.6% and KB-3-1 cytotox inactive.
`O=C(c1cccc([N+](=O)[O-])c1)N1CCc2ccccc21` gave MCF10A rereplic -7.5%, KB-V1 MDR tox inactive, ELG1 DNA repair 1.1%, SW480 rereplic -0.4% and KB-3-1 cytotox inactive.
O[C@H]1C[C@H](c2ccc(Cl)cc2)N(CC2CCCCC2)C[C@@H]1n1cc(-c2ccc(F)cc2)nn1 was read as KB-V1 MDR tox inactive and KB-3-1 cytotox inactive.
CCC(CC)C(=O)Oc1c(Sc2ccccc2[N+](=O)[O-])c(C)nn1C(C)(C)C was read as MCF10A rereplic 23.6%, KB-V1 MDR tox 14.6µM*, ELG1 DNA repair 0.6%, SW480 rereplic 5.7% and KB-3-1 cytotox inactive.
